Results on 40 compounds are retold here after PubChem BioAssay.

A word on the inhibition: it is the share of the control response that was lost under treatment.

Calls of active or inactive are those of the source. How the calls were made is not given here.

This assay can be described thus: Brca1-Bard1 BiLC signal decrease – luminescence, single concentration, counter-screen for Mdm2/MdmX interaction inhibitor project, confirmation (AID 504668). The settings on record: Brca1/Bard1 bimolecular luciferase complementation counterscreen, at 8 µM, active compounds read high. On the technique in general: A counterscreen serves to expose hits that act by an unwanted route or on another target.
Regarding `CN1CCN(Cc2cc(COCc3ccccc3)c3cccnc3c2O)CC1`, the inhibition was 29.5% (active).
As to `Oc1ccccc1/C=N/Nc1nccnc1Cl`, the inhibition was 30.8% (active).
Next, `CCOc1ccc(N=Nc2ccc(O)c3ncccc23)cc1`: 23.3% (active); `CCOC(=O)Cn1c(-c2nonc2NC(=O)c2ccccc2F)nc2ccccc21`: 34.7% (active).
With `O=C(NC(Nc1ncc(S(=O)(=O)c2ccc([N+](=O)[O-])cc2)s1)(C(F)(F)F)C(F)(F)F)c1ccc(Cl)cc1` the figure was 29.5% (active); with `Cc1cccc(Cn2nc(C(C)(C)C)cc2C(=O)Nc2ccc(F)cc2)c1`, 31.2% (active).
Next, `Nc1nonc1-c1nc2ccccc2n1CC(=O)Nc1ccccc1`: 24.8% (active).
Turning to `CCCCN(Cc1ccco1)C(=O)c1cc2c(=O)[nH]c3ccc(C)cc3c2s1`, the inhibition is 23.8% (active).
`CC[C@]1(C(=O)OC)[C@H]2C(=O)N(Cc3ccccc3)C(=O)[C@H]2[C@H]2CN=C(SCc3ccccc3)N21`: the inhibition was 35.8% (active).
`CCc1ccc2[nH]c3nc(N/N=C/c4ccc(O)cc4O)nnc3c2c1`: the inhibition is 29.3% (active).
Next, `CCCOc1ccc(/C=N/Nc2cc(N3CCOCC3)ncn2)c(O)c1`: 23.7% (active).
With `COc1ccc(-c2oc3ncnc(NCCCN(C)C)c3c2-c2ccc(OC)cc2)cc1` the figure was 28.6% (active).
For the compound `O=C1N(c2ccccc2)C[C@@H]2C[C@@H](c3cc4ccccc4o3)N3CCC[C@@]123`, the inhibition is 35.1% (active).
Next, `Oc1ccc(N=Nc2ccc3c(c2)OCCO3)c2ncccc12`: 26.2% (active); `O=C(Nc1nc(-c2ccccn2)cs1)c1cc(Cl)ccc1[N+](=O)[O-]`: 32.3% (active).
Next, `N/C(=N\NC(=O)c1sccc1OCc1ccc(Cl)cc1Cl)c1ccccn1`: 35.1% (active).
With `CC#CC[N+](C)(C)CCCCCCCCCCCC` the figure was 29.6% (active); with `CCc1ccc(C(O)(CC(C)C)C(CN2CCOCC2)c2ccccc2)cc1` (stereo not given), 27.2% (active); with `Nc1nc(Cl)nc2c1ncn2C1CC(O)C(CO)O1` (stereo not given), 25.6% (active).
`Cn1nnnc1Sc1ncnc2scc(-c3ccccc3Br)c12`: the inhibition was 25% (active).
For `O=C(Nc1nc(-c2ccccn2)cs1)c1ccc(F)c(S(=O)(=O)N2CCOCC2)c1`, the inhibition is 25.6% (active).
With `C=CC(=O)N1c2ccccc2Sc2ccc(NC(=O)OCC)cc21` the figure was 35.2% (active); with `O=C(CCCN1C(=O)/C(=C\c2cccs2)SC1=S)Nc1cccnc1`, 25.5% (active); with `COc1ccc(/C=c2/sc3n(c2=O)C(c2ccccc2OC)C2=C(N=3)c3ccccc3CC2)cc1O` (stereo not given), 29.6% (active).
With `C[C@@]12C(=O)Nc3ccccc3C(=O)N1[C@H]1c3cc(Br)ccc3OC[C@@H]1[C@@H]2c1ccccc1` the figure was 30.8% (active).
With `O=C(CN1C(=O)/C(=C/c2ccccc2)SC1=S)N1CCN(CCc2ccccn2)CC1` the figure was 24.3% (active); with `ClC(Cl)(Cl)c1nc2ccccc2n2nncc12`, 31.8% (active); with `CC(=O)Oc1c(C)cc(Cl)cc1C(=O)Nc1ccc([N+](=O)[O-])cc1Cl`, 27.7% (active).
For `C(=N\Nc1nc2ccccc2[nH]1)/c1cccc2nccnc12`, the inhibition was 31.8% (active).
With `CCN1CCN(c2ccc(Nc3ccnc4ccccc34)cc2)CC1` the figure was 29.8% (active); with `CCC(=O)NC(c1ccc(OC)cc1)c1cc(Cl)c2cccnc2c1O` (stereo not given), 25.5% (active).
As to `CCC(C)NCC(=O)Nc1ccc(-c2nc3cc(NC(=O)CNC(C)CC)ccc3o2)cc1` (stereo not given), the inhibition is 35.6% (active).
With `Cc1ccc(/C=N/NC(=O)c2c(-c3ccccc3)noc2C)c(O)c1` the figure was 31.1% (active); with `Cc1cccc(NC(c2ccc(C)s2)c2ccc3ccc(C)nc3c2O)n1` (stereo not given), 23.7% (active).
With `Cc1nn2c(NCc3ccccn3)cc(C(C)C)nc2c1-c1ccccc1` the figure was 28.7% (active); with `Oc1c(C(c2ccccn2)N2CCC(Cc3ccccc3)CC2)cc(Cl)c2cccnc12` (stereo not given), 33.2% (active).
With `COc1ccc2cc(C(=O)N/N=C/c3sc4ccccc4c3O)ccc2c1` the figure was 32.4% (active); with `Cc1cc(Nc2cccc([N+](=O)[O-])c2)n2c(nc3ccccc32)c1C#N`, 30.7% (active); with `Cc1ccc(C(c2cc(Cl)c3cccnc3c2O)N2CCN(C)CC2)cc1` (stereo not given), 32.5% (active).
On to `CCOC(=O)c1cnc(-n2nc(C)cc2C)nc1NC1CCCCC1`, for which the inhibition is 30.1% (active).
